Several values for one entry are separate records, joined by “and”; a condition that tells them apart may be missing. Identical values can stand only once. Inconclusive results are not listed. Some compounds were tested as several samples or in several runs, with calls that do not always agree. Activity calls are given as the source filed them. Unless noted, calls come from the whole dose curve; as a rule, active = well fitted curve in the direction sought with a large enough effect in the repeat runs; inconclusive = weak or mixed curves; inactive = no such curve, though single readings can be large; an effect the other way counts as inactive or inconclusive.
Legend:
[1] = qHTS assay to identify small molecule antagonists of the glucocorticoid receptor (GR) signaling pathway - cell viability counter screen (AID 720693); note: nearly all actives have a fitted effect of over 55% in size
[2] = qHTS assay for identifying genotoxic compounds that show differential cytotoxicity against isogenic chicken DT40 cell lines with known DNA damage response pathways - wild type cell line (AID 743012); note: nearly all actives have a fitted effect of over 60% in size; note: potency is the fitted concentration of half-maximal effect
Procedure, shortened: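 Using parental DT40 (300 cells/well), compounds delivered in DMSO incubate 40 h at 37 C/5% CO2. CellTiter-Glo reagent then stands 30 min at room temperature, and luminescence gives cell viability.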

[3] = qHTS assay for identifying genotoxic compounds that show differential cytotoxicity against isogenic chicken DT40 cell lines with known DNA damage response pathways - Rev3 mutant cell line (AID 743014); note: nearly all actives have a fitted effect of over 55% in size; note: potency is the fitted concentration of half-maximal effect
[4] = qHTS assay for identifying genotoxic compounds that show differential cytotoxicity against isogenic chicken DT40 cell lines with known DNA damage response pathways - Rad54/Ku70 mutant cell line (AID 743015); note: nearly all actives have a fitted effect of over 60% in size; note: potency is the fitted concentration of half-maximal effect
[5] = qHTS assay to identify small molecule antagonists of the androgen receptor (AR) signaling pathway - cell viability counter screen (AID 743033; note: nearly all actives have a fitted effect of over 45% in size; note: potency is the fitted concentration of half-maximal effect)
[6] = target: Androgen receptor (Homo sapiens) (UniProt P10275); assay: qHTS assay to identify small molecule agonists of the androgen receptor (AR) signaling pathway (AID 743036; active = well fitted activation curve with a large enough effect in the signal ratio in the repeat runs, with a control signal flat, not every such curve was filed as active; the % refers to the signal ratio)
Procedure, shortened: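 Fluorescence from a beta-lactamase FRET substrate served as read-out in AR-UAS-bla GripTite HEK293 cells. Cells were treated with DMSO-dissolved compounds for 16 h at 37C, then with LiveBLAzer B/G substrate for 2 h at room temperature.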

[7] = qHTS assay to identify small molecule antagonists of the androgen receptor (AR) signaling pathway using the MDA cell line - cell viability counter screen (AID 743041; note: nearly all actives have a fitted effect of over 45% in size; note: potency is the fitted concentration of half-maximal effect)
Procedure, shortened: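 MDA-kb2 AR-luc human breast carcinoma cells (MMTV-luciferase, AR/GR responsive) were treated with compounds plus R1881 agonist for 16 h at 37 °C. Viability was read as CellTiter-Fluor fluorescence in the same wells as the reporter assay.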

[8] = qHTS assay to identify small molecule antagonists of the thyroid receptor (TR) signaling pathway - cell viability counter screen (AID 743064); note: nearly all actives have a fitted effect of over 50% in size; note: potency is the fitted concentration of half-maximal effect
Procedure, shortened: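 Fluorescence from CellTiter-Fluor, added after 23.5 h exposure at 37 °C, reported viability of GH3.TRE-Luc cells co-treated with compound and 1 nM T3. Measured in the same wells as the luciferase TR readout.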

[9] = target: Androgen receptor (Homo sapiens) (UniProt P10275); assay: qHTS assay to identify small molecule antagonists of the androgen receptor (AR) signaling pathway (AID 743035; active = well fitted inhibition curve with a large enough effect in the signal ratio in the repeat runs, not every such curve was filed as active; the % refers to the signal ratio)
Procedure, shortened: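 Using qHTS, AR-UAS-bla GripTite HEK293 cells received compound, then R1881, and were cultured 16 h at 37C/5% CO2 before a 2 h room-temperature LiveBLAzer B/G FRET substrate step and fluorescence measurement.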

[10] = qHTS assay to identify small molecule antagonists of the thyroid receptor (TR) signaling pathway (AID 743065); note: nearly all actives have a fitted effect of over 55% in size; note: potency is the fitted concentration of half-maximal effect
Procedure, shortened: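 GH3.TRE-Luc rat pituitary cells carrying two TR response elements driving luciferase were plated for 4 h, given compound plus 1 nM T3 (final), and incubated 23.5 h at 37 C. ONE-Glo luminescence measured reporter inhibition; CellTiter-Fluor fluorescence tracked cytotoxicity.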

Measured: Potency

Androgen receptor (Homo sapiens), sequence (P10275 whole entry, looked up): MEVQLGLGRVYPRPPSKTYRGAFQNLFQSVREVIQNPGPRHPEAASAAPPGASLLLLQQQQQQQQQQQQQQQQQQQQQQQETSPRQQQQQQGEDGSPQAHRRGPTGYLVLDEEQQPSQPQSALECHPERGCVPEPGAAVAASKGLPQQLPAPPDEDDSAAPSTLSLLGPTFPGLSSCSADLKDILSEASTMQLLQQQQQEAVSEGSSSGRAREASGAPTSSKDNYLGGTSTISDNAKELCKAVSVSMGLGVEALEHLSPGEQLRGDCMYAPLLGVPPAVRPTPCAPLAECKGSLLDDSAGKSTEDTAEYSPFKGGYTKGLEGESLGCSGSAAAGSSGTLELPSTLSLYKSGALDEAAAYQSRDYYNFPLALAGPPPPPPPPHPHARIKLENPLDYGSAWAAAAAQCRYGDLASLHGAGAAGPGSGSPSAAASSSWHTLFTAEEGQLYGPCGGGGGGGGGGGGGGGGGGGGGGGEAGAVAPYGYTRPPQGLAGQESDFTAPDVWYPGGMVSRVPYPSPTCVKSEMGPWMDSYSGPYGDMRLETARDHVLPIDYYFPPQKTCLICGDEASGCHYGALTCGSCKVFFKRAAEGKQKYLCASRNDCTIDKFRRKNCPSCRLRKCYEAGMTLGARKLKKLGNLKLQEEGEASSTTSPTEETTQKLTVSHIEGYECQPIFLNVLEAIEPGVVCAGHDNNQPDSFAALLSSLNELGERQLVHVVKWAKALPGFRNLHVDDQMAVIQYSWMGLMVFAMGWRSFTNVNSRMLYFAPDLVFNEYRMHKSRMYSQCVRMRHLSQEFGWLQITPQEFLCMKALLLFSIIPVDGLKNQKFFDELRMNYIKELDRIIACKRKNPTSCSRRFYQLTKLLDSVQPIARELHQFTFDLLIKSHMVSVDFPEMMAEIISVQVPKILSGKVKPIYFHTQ

Oc1ccc(OCc2ccccc2)cc1
inactive: [1] | [5] | [6] | [7]
active: [2] 2.54 µM and 8.45 µM | [3] 2.85 µM and 5.33 µM | [4] 4.52 µM and 11.9 µM | [8] 9.02 µM

C[C@@H]1O[C@@H](OC[C@H]2O[C@@H](Oc3c(-c4ccc(O)c(O)c4)oc4cc(O)cc(O)c4c3=O)[C@H](O)[C@@H](O)[C@@H]2O)[C@H](O)[C@H](O)[C@H]1O
inactive: [1] | [2] | [3] | [4] | [5] | [9] | [6] | [7] | [10]

CCCCCCCCCCCCN
inactive: [1]
inactive and 19.3 µM (active): [4]
inactive and 54.9 µM (active): [5]
inactive and 21.7 µM (active): [3]
inactive and 15.4 µM (active): [2]

CS(=O)(=O)c1ccc([C@@H](O)[C@@H](CO)NC(=O)C(Cl)Cl)cc1
inactive: [1] | [5] | [7] | [8] | [10]
active: [2] 4.52 µM and 4.92 µM | [3] 7.17 µM and 4.38 µM | [4] 7.17 µM and 4.92 µM

NS(=O)(=O)c1cc2c(cc1Cl)NC=NS2(=O)=O
inactive: [1] | [2] | [3] | [4] | [5] | [7] | [8] | [10]

CC(C)(C)C(=O)C1C(=O)c2ccccc2C1=O
inactive: [1] | [5]
inactive and 13.7 µM (active): [3]
active: [2] 60.5 µM and 12.2 µM | [4] 13.7 µM

CC(C)(N=C=O)c1cccc(C(C)(C)N=C=O)c1
inactive: [1] | [2] | [3] | [4] | [5] | [7] | [8] | [10]

C=C(C)C(=O)OCCCCCCCCCCCC
inactive: [1] | [2] | [3] | [4] | [5] | [7] | [8] | [10]

CC1(C)O[C@@H]2C[C@H]3[C@@H]4C[C@H](F)C5=CC(=O)CC[C@]5(C)[C@H]4[C@@H](O)C[C@]3(C)[C@]2(C(=O)CO)O1
inactive: [1] | [2] | [3] | [4] | [5] | [7] | [8] | [10]

CC1Cc2ccccc2N1NC(=O)c1ccc(Cl)c(S(N)(=O)=O)c1 (stereo unspecified)
inactive: [1] | [2] | [3] | [4] | [5] | [7] | [8] | [10]

CCOC(=O)/C=C\C(=O)OCC
inactive: [1] | [2] | [3] | [4] | [5] | [7] | [8]

OC[C@@H](O)[C@H](O)[C@H](O)[C@@H](O)CO
inactive: [1] | [2] | [3] | [4] | [5] | [7] | [8] | [10]

CCCCOCCO
inactive: [1] | [2] | [3] | [4] | [5] | [7] | [8] | [10]

OCC#CCO
inactive: [1] | [5] | [7] | [8]
inactive and 54.5 µM (active): [2] | [3]
inactive and 48.6 µM (active): [4]

C=C(C)C(=O)OCCCCCC
inactive: [1] | [2] | [3] | [4] | [5] | [7] | [8] | [10]

O=C(Oc1ccccc1)c1ccc(O)cc1
inactive: [1] | [2] | [3] | [4] | [5] | [7] | [8] | [10]

CCCCCCOC(C)=O
inactive: [1] | [2] | [5] | [7]
active: [3] 54.5 µM | [4] 61.1 µM

CN(CCOc1ccc(CC2SC(=O)NC2=O)cc1)c1ccccn1 (stereo unspecified)
inactive: [1] | [5] | [7] | [8]
active: [4] 27.1 µM | [10] 54.2 µM
inactive and 60.8 µM (active): [2] | [3]

CCCCC(CC)C(=O)OCCOCCOCCOC(=O)C(CC)CCCC (stereo unspecified)
inactive and 19.3 µM (active): [3]
inactive: [1] | [4] | [5] | [9] | [6] | [7] | [10]
active: [2] 21.7 µM

CCc1ccc(O)cc1
inactive: [1] | [2] | [3] | [4] | [5] | [9] | [6] | [7] | [8] | [10]

CCOC(=O)C1OC1c1ccccc1 (stereo unspecified)
inactive: [1] | [2] | [3] | [4] | [5] | [7]

Cc1ccc(C(=O)O)o1
inactive: [1] | [2] | [3] | [4] | [5] | [7] | [8] | [10]

CC1CC(OC(=O)c2ccccc2O)CC(C)(C)C1 (stereo unspecified)
inactive: [1] | [2] | [3] | [4] | [5] | [7]

COCC(C)O (stereo unspecified)
inactive: [1] | [2] | [3] | [4] | [5] | [7] | [8] | [10]

Cc1ccc(N)c(S(=O)(=O)O)c1
inactive: [1] | [2] | [3] | [4] | [5] | [7] | [8] | [10]

CC(C)(CO)COC(=O)C(C)(C)CO
inactive: [1] | [2] | [3] | [4] | [5] | [9] | [6] | [7] | [8] | [10]

O=C1CCCCC1
inactive: [1] | [2] | [3] | [4] | [5] | [9] | [6] | [7] | [10]

COC(=O)c1ccccc1O
inactive: [1] | [2] | [3] | [4] | [5] | [7] | [8] | [10]

O=S(=O)(O)CCS
inactive: [1] | [2] | [3] | [4] | [5] | [7] | [8] | [10]

CCCCCC/C=C/CCCCCCCC(=O)O
inactive: [1] | [2] | [3] | [4] | [5] | [7]

CC(C)Cc1ccccc1
inactive: [1] | [2] | [3] | [4] | [5] | [7] | [8] | [10]

CCCCCCCCC
inactive: [1] | [2] | [3] | [4] | [5] | [7] | [8] | [10]

CC1=C(/C=C/C(C)=C/C=C/C(C)=C/CO)C(C)(C)CCC1
active: [2] 28.8 µM | [3] 55.1 µM and 36.2 µM | [4] 43.8 µM and 25.7 µM
inactive: [1] | [5] | [7] | [8]

Cc1cc(=O)[nH]c(C(C)C)n1
inactive: [1] | [2] | [3] | [4] | [5] | [9] | [6] | [7] | [10]

CN(C)c1ccc(C(=N)c2ccc(N(C)C)cc2)cc1
inactive: [1]
active: [2] 5.38 µM and 11.7 µM | [3] 2.4 µM and 8.31 µM | [4] 3.81 µM and 11.7 µM | [5] 34.2 µM and 37.4 µM | [7] 60.4 µM | [8] 53.8 µM and 26.3 µM | [10] 7.6 µM and 7.4 µM

CCCCC/C=C\C/C=C\CCCCCCCC(=O)OC
inactive: [1] | [5] | [7]
active: [2] 30.6 µM | [3] 30.6 µM | [4] 21.7 µM

CS(=O)(=O)Nc1ccc([N+](=O)[O-])cc1Oc1ccccc1
inactive: [1] | [2] | [3] | [4] | [5] | [7] | [8] | [10]

Oc1ccc2ccccc2c1
inactive: [1] | [2] | [3] | [4] | [5] | [6] | [7] | [8]

Nc1nc2ncc(CNc3ccc(C(=O)N[C@@H](CCC(=O)O)C(=O)O)cc3)nc2c(=O)[nH]1
inactive: [1] | [3] | [4] | [5] | [9] | [6] | [7]

c1ccc2[nH]cnc2c1
inactive: [1] | [2] | [3] | [4] | [5] | [7] | [10]

O=[N+]([O-])C(CO)(CO)CO
inactive: [1] | [3] | [5] | [7] | [10]
inactive and 68.6 µM (active): [2] | [4]

CC(C)(C)C1CCC(O)CC1 (stereo unspecified)
inactive: [1] | [2] | [3] | [4] | [5] | [7] | [10]

O=C(O)c1ccc([N+](=O)[O-])cc1
inactive: [1] | [2] | [3] | [4] | [5] | [7] | [10]

O=Nc1ccc(O)cc1
inactive: [1] | [3] | [4] | [5] | [9] | [6] | [7] | [10]

CC1(C)CC(N=C=O)CC(C)(CN=C=O)C1 (stereo unspecified)
inactive: [1] | [2] | [3] | [4] | [5] | [7] | [10]

O=C1N=C(O)CN1/N=C/c1ccc(-c2ccc([N+](=O)[O-])cc2)o1
active: [2] 61.1 µM | [4] 26.6 µM and 27.3 µM | [8] 15 µM and 30.6 µM | [10] 27.3 µM
inactive and 68.6 µM (active): [3]
inactive: [1] | [5]

ClC1=C(Cl)C(Cl)(Cl)C(Cl)=C1Cl
inactive and 770 nM (active): [2] | [4]
inactive: [1] | [5] | [7] | [8]
inactive and 864 nM (active): [3]
active: [10] 54.5 µM

Cc1cc(NS(=O)(=O)c2ccc(N)cc2)no1
inactive: [1] | [2] | [3] | [4] | [5] | [7] | [8] | [10]
